# In PubChem BioAssay (NCI):
# Compounds without any hit were thinned out: in the full panel of roughly 79,000, 15% have a hit. A number with no mark means an inactive call. Activity calls are given as the source filed them. No stated cut-off is given here; in the data, active means growth inhibition above about 70%; inactive means the rest.
# Assays:
# [1] = NCI Yeast Anticancer Drug Screen. Data for the rad50 strain (AID 155);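 further: 0% = growth of vehicle-only cultures of the same strain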; settings: S. cerevisiae rad50 strain growth inhibition; at 50.0 µM; hits give high values
# Summary of the method: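 Genetically altered yeast (DNA repair pathway); compound treatment; growth inhibition vs vehicle ctrl.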
# [2] = NCI Yeast Anticancer Drug Screen. Data for the mec2-1 strain (AID 157); settings: S. cerevisiae mec2-1 strain, at 50.0 µM, hits give high values
# Summary of the method: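 Using mec2-1 yeast: add compound, measure growth, express inhibition versus vehicle-treated cultures.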
# [3] = NCI Yeast Anticancer Drug Screen. Data for the sgs1 mgt1 strain (AID 161);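 further: 0% = growth of cultures given vehicle only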; settings: S. cerevisiae sgs1 mgt1 strain, at 50.0 µM, hits give high values
# Summary of the method: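 This yeast growth screen uses a strain with defined DNA-repair lesions; compound-treated growth is compared with vehicle-treated growth.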
# [4] = NCI Yeast Anticancer Drug Screen. Data for the cln2 rad14 strain (AID 165);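 further: 0% = growth equal to vehicle treated cultures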; settings: S. cerevisiae cln2 rad14 strain, at 50.0 µM, hits give high values
# Summary of the method: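 Yeast strain cln2 rad14, bearing defects in cell cycle control and DNA repair, serves as the test system; values reflect growth inhibition compared with vehicle.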
# [5] = NCI Yeast Anticancer Drug Screen. Data for the bub3 strain (AID 167); settings: S. cerevisiae bub3 mutant strain, at 50.0 µM, hits give high values
# Summary of the method: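 Yeast carrying a defined mutation is treated with each compound, and growth is compared with that of vehicle-exposed cells to give inhibition.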
# [6] = NCI Yeast Anticancer Drug Screen. Data for the mlh1 rad18 strain (AID 175); settings: S. cerevisiae mlh1 rad18 strain growth inhibition; at 50.0 µM; hits give high values
# Summary of the method: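 Steps: expose repair-defective yeast to compound; measure growth; express inhibition against vehicle-treated controls.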
SMILES,growth inhibition [1],growth inhibition [2],growth inhibition [3],growth inhibition [4],growth inhibition [5],growth inhibition [6]
C=C(Cl)Cc1c(O)c2c(c(O)c1CC(=C)Cl)C(=O)c1ccccc1C2=O,-39.2%,-42.7%,-50%,1.8%,-18.1%,-33.5%
Brc1ccc(N=C2NN=CC2(c2ccccc2)c2ccccc2)cc1,25.6%,1.75%,6.75%,4.85%,19.6%,-1.15%
Nc1c(Br)cc(Br)cc1-c1cc(Br)cc(Br)c1N,3.65%,17%,10.4%,5.3%,13.4%,24.4%
COC1OC(CI)C(OC(=O)c2ccccc2)C(OC(=O)c2ccccc2)C1OC(=O)c1ccccc1 (configuration not stated),10.8%,21.4%,10.2%,15.2%,36.1%,33.5%
O=C(CNC(=O)c1ccccc1)NCS(=O)(=O)O,12.2%,-3.6%,19%,14.7%,19.2%,11.3%
O=C1NC(=O)[C@@H](OCC2CCCCC2)[C@@H]2OCC3OC(C(O)C3O)C12 (some centres not stated),-33.9%,-3.1%,9.9%,23.2%,10.3%,-5.7%
O=C(O)C1C2CCC(O2)C1C(=O)NCc1cccnc1 (configuration not stated),23.1%,-3.8%,-11.7%,-9.9%,-11%,2.85%
CC1CCP(=O)(c2ccccc2)CC1 (configuration not stated),8.5%,-10.8%,-7.15%,6.9%,-7.3%,-35.2%
CC1C(=O)C2C1CS2(=O)=O (configuration not stated),-0.9%,0.65%,5%,-59.1%,13%,-5.45%
O=[N+]([O-])C(C=Nc1ccccc1)C=Nc1ccccc1 (configuration not stated),6.35%,-23%,-2.85%,-2.25%,-13.4%,0.45%
Cc1ccc(C2(c3ccc(Cl)cc3)c3ccccc3C3=NCCN32)cc1 (configuration not stated),19.9%,9.15%,25.6%,23%,28.1%,30.7%
O=C(O)c1c(Cl)c(Cl)c(Cl)c(C(=O)O)c1Cl,-2.05%,2.2%,7.25%,-36.1%,5.85%,19.2%
Cc1c2ccccc2nc(CS(=O)c2ccccc2)[n+]1[O-] (configuration not stated),-8.8%,21.9%,20.1%,-36.4%,16.8%,20.2%
S=C(N/N=C/c1cccc2ccccc12)Nc1c(Cl)cccc1Cl,67.4%,83.6% (active),94.2% (active),55.6%,44.6%,66.2%
COC(=O)CC1C2(C)C3=C(C)C(c4ccoc4)CC3OC2C2OC(=O)C3(C)C=CC(=O)C1(C)C23 (configuration not stated),85% (active),84.2% (active),79.2% (active),81% (active),82% (active),90.3% (active)
CC(C(=O)O)C(C)C(=O)O (configuration not stated),3.3%,4.15%,9.8%,6.45%,5.1%,14.2%
CCCCNCCOC(=O)c1ccc(N)cc1,2.9%,2%,1.9%,16.4%,10.1%,12.1%
COC(=O)N/N=C(/C)c1ccco1,8.75%,27.9%,3.55%,1.55%,14.8%,16.2%
N#CCCC1(CCC#N)CCCCCCC(CCC#N)(CCC#N)C(O)C1O (configuration not stated),10.8%,-12%,-6.45%,3.15%,-15.2%,-46.2%

SMILES,growth inhibition [1],growth inhibition [2],growth inhibition [3],growth inhibition [4],growth inhibition [5],growth inhibition [6]
Brc1cc(Br)cc(-c2nnc(-c3ccc4ccccc4c3)o2)c1,-3.5%,-20.8%,-2.45%,3.25%,3%,4.55%
Cc1ccc(-n2c(=O)nc([O-])[n+]3ccccc23)cc1,-2.85%,-6.85%,-7.95%,-24.8%,-3.75%,6.65%
COc1cc(NCCNCC(C)(C)C)c2ncccc2c1,11.7%,18.7%,22.1%,11.8%,33.5%,0.5%
CC(=O)OC1CN(c2ccc(Br)cc2)CC(OC(C)=O)CN(c2ccc(Br)cc2)C1 (configuration not stated),6.25%,9.7%,-13.8%,-32.9%,-5.55%,-13.3%
N#CCc1c(F)c(F)c(F)c(F)c1F,6.8%,5.75%,14.4%,3.2%,10.5%,2.6%
C=C1C(=O)O[C@@H]2C3=C(C)C(=O)C=C[C@]3(C)CC[C@@H]12,5.3%,9.05%,8.55%,0.8%,6.6%,-14.3%
CN(C)c1ccc([O-])cc1.CN(C)c1ccc([O-])cc1.CN(C)c1ccc([O-])cc1.CN(C)c1ccc([O-])cc1.[Ti+4],26.9%,-19.4%,4.65%,19.3%,4.95%,-2.6%
NC1=NS(=O)(=O)Nc2nc(-c3ccc([N+](=O)[O-])o3)[nH]c21,50.5%,-8.6%,26.1%,23.2%,-2.7%,50.5%
COc1ccc(C(CC(=O)O)CC(=O)O)cc1[N+](=O)[O-],0.75%,-1.7%,-2.1%,-6.2%,15.9%,10.8%
CC[n+]1ccc2cc(OC)c(OC)cc2c1Cc1ccc(OC)c(OC)c1,-18%,-5.55%,-5.85%,-34%,-1.2%,-16.1%
CCOC(=O)c1c[nH]c2cc(Cl)ccc2c1=O,3.85%,30.5%,9.65%,7.9%,15.3%,-12.9%
OCC1OC(Nc2ccc(F)cc2)C(O)C1O (configuration not stated),2.95%,-10.4%,-1.3%,30.1%,-13.2%,26.2%
Cn1nc(-c2ccccc2)c(C(=O)/C=C/c2ccc(F)cc2)c(N2CCCCC2)c1=O,2.55%,8.55%,-0.95%,28.2%,4.1%,10.2%
O=c1oc2ccccc2c(N2CCCCC2)c1Cl,1.6%,40.6%,12.3%,22.1%,17.6%,15%
O=C(O)/C(=C(\CO)c1ccccc1)c1ccccc1,7.15%,9.25%,11%,24.4%,3.25%,26.7%
CC(=O)OC1CC[C@@]2(C)C(CC[C@]3(C)C2CC=C2[C@@H]4C(C)[C@H](C)CCC4(C)CCC23C)[C@@]1(C)C(=O)O (some centres not stated),1.05%,14.8%,16.4%,3.25%,48.1%,16.4%
C/C(Cc1ccccc1)=N\NS(=O)(=O)c1ccc(C)cc1,44.4%,-2.15%,35.9%,8.85%,1.1%,34.6%
Nc1ncnc2c1ccn2C1OC2COP(=O)(O)OC2C1O (configuration not stated),-12.6%,-31.4%,-7.1%,8.45%,-18.3%,-15.1%
